# Article PMC7862700, “An all-to-all approach to the identification of sequence-specific readers for epigenetic DNA modifications on cytosine”
# What was measured:
# Assay in all cases: DAPPL (digital affinity profiling via proximity ligation, sequencing); 10 mM Tris-HCl pH 7.5, 50 mM NaCl, 1 mM DTT, 4% glycerol, room temperature, 30 min; GST-TFs on glutathione beads, 16-mer random dsDNA library, 0.1% formaldehyde crosslink after washing; high values mean tight binding
# FEV = biological target: T1, FEV (Homo sapiens, UniProt Q99581 1-238); conditions: protein: recombinant; tags: N-terminal GST; dsDNA, one strand shown
# T1 sequence: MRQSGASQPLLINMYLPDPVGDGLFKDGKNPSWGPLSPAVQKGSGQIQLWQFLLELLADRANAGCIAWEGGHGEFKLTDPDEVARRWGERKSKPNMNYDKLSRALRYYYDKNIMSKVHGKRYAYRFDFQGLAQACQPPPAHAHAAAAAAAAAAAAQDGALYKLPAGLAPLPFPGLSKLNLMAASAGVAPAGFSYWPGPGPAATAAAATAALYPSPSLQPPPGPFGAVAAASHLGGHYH
# Outline: (§1)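 Binding signal is each hexamer's read frequency for a factor divided by its frequency in the tag-only sample. The factors were GST-fused human transcription factors from yeast, captured on glutathione beads, DNA-barcoded and pooled with that sample. Pools were incubated with 200 nmole of a random double-stranded 16-mer DNA library in Tris/NaCl/DTT/glycerol buffer at room temperature for 30 min, then washed, crosslinked with 0.1% formaldehyde, proximity-ligated with BsaI/T4 ligase (1 h, 37 °C), PCR-amplified and sequenced on an Illumina NextSeq500.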
# ETV5 = ETV5 (Homo sapiens, UniProt P41161 1-510); conditions: protein: recombinant; tags: N-terminal GST; dsDNA, one strand shown
# Outline: as §1
# HSF1 = HSF1 (Homo sapiens, UniProt Q00613 1-529); conditions: protein: recombinant; tags: N-terminal GST; chain copies: 3; dsDNA, one strand shown
# Outline: as §1
# SPIC = biological target: T2, SPIC (Homo sapiens, UniProt Q8N5J4 1-248); conditions: protein: recombinant; tags: N-terminal GST; dsDNA, one strand shown
# T2 sequence: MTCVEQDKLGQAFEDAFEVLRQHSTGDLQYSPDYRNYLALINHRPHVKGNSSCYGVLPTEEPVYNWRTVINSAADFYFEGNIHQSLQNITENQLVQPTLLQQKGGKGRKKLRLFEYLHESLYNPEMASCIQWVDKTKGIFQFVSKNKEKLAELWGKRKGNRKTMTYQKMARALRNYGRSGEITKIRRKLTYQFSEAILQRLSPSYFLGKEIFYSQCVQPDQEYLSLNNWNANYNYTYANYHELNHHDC
# Outline: as §1
# ELF4 = ELF4 (Homo sapiens, UniProt Q99607 1-663); conditions: protein: recombinant; tags: N-terminal GST; dsDNA, one strand shown
# Outline: as §1
# ELK4 = biological target: T3, ELK4 (Homo sapiens, UniProt P28324-2 1-405); conditions: protein: recombinant; tags: N-terminal GST; dsDNA, one strand shown
# T3 sequence: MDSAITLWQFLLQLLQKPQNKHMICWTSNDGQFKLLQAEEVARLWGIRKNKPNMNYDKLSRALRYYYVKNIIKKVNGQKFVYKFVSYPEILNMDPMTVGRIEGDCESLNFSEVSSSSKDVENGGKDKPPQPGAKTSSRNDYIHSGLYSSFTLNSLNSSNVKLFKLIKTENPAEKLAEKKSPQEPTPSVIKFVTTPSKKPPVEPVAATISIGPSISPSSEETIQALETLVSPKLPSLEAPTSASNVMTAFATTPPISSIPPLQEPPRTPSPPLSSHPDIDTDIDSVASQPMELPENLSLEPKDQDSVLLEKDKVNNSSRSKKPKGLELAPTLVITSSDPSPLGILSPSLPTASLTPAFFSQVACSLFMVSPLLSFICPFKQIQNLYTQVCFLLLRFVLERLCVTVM
# Outline: as §1
# ETV2 = biological target: T4, ETV2 (Homo sapiens, UniProt O00321 1-342); conditions: protein: recombinant; tags: N-terminal GST; dsDNA, one strand shown
# T4 sequence: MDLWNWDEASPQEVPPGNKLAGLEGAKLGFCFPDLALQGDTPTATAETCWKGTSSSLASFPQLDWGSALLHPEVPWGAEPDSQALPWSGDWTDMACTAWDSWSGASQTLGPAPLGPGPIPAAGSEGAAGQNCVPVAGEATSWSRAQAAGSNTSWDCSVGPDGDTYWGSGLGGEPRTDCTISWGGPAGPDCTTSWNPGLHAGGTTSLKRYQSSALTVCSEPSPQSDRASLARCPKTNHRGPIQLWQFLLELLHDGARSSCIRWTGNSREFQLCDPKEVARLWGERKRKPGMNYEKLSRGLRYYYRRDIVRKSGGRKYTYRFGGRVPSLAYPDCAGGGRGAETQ
# Outline: as §1
# ELF3 = biological target: T5, ELF3 (Homo sapiens, UniProt P78545 1-371); conditions: protein: recombinant; tags: N-terminal GST; dsDNA, one strand shown
# T5 sequence: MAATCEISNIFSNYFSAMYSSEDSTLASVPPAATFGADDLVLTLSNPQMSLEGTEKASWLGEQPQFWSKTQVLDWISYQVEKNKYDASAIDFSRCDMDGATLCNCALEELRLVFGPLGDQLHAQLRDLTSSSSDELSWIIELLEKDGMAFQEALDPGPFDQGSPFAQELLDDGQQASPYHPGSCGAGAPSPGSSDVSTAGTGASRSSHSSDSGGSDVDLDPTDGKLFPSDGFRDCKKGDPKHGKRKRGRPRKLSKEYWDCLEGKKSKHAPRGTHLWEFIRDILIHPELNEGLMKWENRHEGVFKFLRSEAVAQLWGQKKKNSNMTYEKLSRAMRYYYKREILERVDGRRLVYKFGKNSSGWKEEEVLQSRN
# Outline: as §1
# CRX = CRX (Homo sapiens, UniProt O43186 1-299); conditions: protein: recombinant; tags: N-terminal GST; dsDNA, one strand shown
# Outline: as §1
# Sequence of CRX (O43186 whole entry): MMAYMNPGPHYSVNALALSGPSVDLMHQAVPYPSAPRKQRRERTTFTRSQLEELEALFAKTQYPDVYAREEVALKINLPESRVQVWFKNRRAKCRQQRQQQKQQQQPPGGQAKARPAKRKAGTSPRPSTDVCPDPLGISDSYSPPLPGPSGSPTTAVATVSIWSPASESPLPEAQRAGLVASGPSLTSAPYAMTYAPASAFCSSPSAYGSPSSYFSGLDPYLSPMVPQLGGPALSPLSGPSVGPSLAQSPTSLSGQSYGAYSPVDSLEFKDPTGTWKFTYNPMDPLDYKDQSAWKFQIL
# Sequence of HSF1 (Q00613 whole entry): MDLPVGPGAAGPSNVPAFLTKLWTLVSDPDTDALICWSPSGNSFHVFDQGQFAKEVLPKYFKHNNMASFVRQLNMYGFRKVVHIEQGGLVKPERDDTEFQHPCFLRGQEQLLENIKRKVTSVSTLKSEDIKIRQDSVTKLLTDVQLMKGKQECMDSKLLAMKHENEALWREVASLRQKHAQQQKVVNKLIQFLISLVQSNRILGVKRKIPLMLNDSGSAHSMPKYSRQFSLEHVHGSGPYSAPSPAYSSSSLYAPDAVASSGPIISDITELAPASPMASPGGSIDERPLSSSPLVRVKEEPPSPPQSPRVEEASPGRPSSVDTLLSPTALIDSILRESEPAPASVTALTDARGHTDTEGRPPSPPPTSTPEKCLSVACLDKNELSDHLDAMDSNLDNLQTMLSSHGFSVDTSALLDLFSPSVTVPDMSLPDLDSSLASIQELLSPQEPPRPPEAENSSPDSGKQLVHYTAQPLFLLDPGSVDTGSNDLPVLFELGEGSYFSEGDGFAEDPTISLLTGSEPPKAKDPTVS
# Sequence of ELF4 (Q99607 whole entry): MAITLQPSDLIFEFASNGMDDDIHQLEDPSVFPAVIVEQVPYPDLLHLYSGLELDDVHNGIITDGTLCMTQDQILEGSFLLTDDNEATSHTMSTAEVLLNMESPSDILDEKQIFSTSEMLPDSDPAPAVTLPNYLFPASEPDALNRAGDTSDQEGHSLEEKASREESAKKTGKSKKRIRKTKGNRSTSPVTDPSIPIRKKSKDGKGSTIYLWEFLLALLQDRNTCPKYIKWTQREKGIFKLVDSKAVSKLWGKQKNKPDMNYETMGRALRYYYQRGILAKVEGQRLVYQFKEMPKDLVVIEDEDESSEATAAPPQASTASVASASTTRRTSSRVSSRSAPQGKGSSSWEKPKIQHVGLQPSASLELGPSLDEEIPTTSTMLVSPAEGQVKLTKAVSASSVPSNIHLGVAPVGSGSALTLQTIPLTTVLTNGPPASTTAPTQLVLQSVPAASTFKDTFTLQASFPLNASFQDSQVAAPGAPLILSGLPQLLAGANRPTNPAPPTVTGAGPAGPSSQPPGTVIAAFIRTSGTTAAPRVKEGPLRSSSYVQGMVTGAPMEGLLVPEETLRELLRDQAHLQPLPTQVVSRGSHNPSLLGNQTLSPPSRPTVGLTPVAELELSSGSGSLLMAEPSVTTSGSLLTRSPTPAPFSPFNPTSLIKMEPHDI
# Sequence of ETV5 (P41161 whole entry): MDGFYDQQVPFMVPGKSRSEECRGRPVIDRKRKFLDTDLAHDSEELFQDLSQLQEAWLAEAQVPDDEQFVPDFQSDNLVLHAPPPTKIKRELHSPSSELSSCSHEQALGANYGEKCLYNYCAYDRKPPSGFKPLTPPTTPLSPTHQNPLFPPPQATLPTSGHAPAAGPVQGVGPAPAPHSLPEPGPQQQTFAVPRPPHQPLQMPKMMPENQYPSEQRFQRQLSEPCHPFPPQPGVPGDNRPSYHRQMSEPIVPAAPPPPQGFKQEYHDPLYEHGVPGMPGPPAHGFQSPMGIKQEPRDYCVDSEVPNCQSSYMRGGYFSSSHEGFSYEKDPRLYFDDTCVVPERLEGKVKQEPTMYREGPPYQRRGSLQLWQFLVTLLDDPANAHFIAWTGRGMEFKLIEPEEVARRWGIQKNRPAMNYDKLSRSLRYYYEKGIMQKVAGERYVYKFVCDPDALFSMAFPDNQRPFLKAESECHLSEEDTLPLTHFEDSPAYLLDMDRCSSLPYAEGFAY
sequence,measurement,setting,value
CTGATC,binding signal,FEV,"1.31 fold enrichment (6-mer frequency, TF over GST control)"
same,binding signal,ETV5,"1.29 fold enrichment (6-mer frequency, TF over GST control)"
same,binding signal,HSF1,"1.53 fold enrichment (6-mer frequency, TF over GST control)"
same,binding signal,SPIC,"1.57 fold enrichment (6-mer frequency, TF over GST control)"
same,binding signal,ELF4,"1.41 fold enrichment (6-mer frequency, TF over GST control)"
same,binding signal,ELK4,"1.39 fold enrichment (6-mer frequency, TF over GST control)"
same,binding signal,ETV2,"1.13 fold enrichment (6-mer frequency, TF over GST control)"
same,binding signal,ELF3,"1.25 fold enrichment (6-mer frequency, TF over GST control)"
same,binding signal,CRX,"1.95 fold enrichment (6-mer frequency, TF over GST control)"
